Experimental findings from PubChem BioAssay (Tox21) are described below.

Each structure is given as a SMILES string. Records with an inconclusive call do not appear. A call without a number means that no potency is given here. Activity calls are given as the source filed them. Calls come from the whole dose curve; as a rule, active = well fitted activation curve with a large enough effect in the repeat runs; inconclusive = weak or mixed curves; inactive = flat fitted curve, though single readings scatter.
Potency is the fitted concentration of half-maximal effect.

This assay is described as follows: A CellTox Green Cytotoxicity Assay to monitor cytotoxicity in HEK293 cells - 16 hour (AID 1224888). Note: nearly all actives have a fitted effect of over 35% in size. Conditions: CellTox Green fluorescence; series mostly up to 76.8 µM. An excerpt: National Center for Advancing Translational Sciences [NCATS]
NIH Chemical Genomics Center [NCGC]
U.S. Environmental Protection Agency [EPA]
National Institutes of Environmental Health Sciences [NIEHS]
National Toxicology Program [NTP]
Cell-based models are critical for drug discovery. Determining the natural cytotoxic effects resulting from test compounds is an essential research activity. A CellTox Green Cytotoxicity Assay to monitor cytotoxicity in real time of continues cell culture during 40 hours of the compound treatment was used to screen Tox21 10K library compounds in Hek293 cells. CellTox Green Cytotoxicity Assay is a nonlytic, homogeneous, biofluorescent method to measure cytotoxicity in cell culture after experimental manipulation. The assay system uses a proprietary asymmetric cyanine dye that is excluded from viable cells but preferentially stains the dead cell's DNA. […] Viable cells produce no appreciable increases in fluorescence. Therefore, the fluorescence signal produced by the binding interaction with dead cell DNA is proportional to cytotoxicity.
The mixture of Hek293 cell suspension and reagents were dispensed at 600cells/6 ul/well in 1536-well tissue culture treated black solid bottom plates using a Multidrop dispenser. After the assay plates were incubated at a 37 C/5% CO2 incubator for 5 hours, 23 nL of compounds dissolved in DMSO, positive and negative controls was transferred to the assay plate by a pintool work station. The plates were incubated at 37 C for 40 hours. The fluorescence intensity were measured at 0h, 8h, 16h, 24h, 32h and 40h time points using ViewLux plate reader during compound treatment.
In the case of `C[C@@H](C1=C(CCN(C)C)Cc2ccccc21)c1ccccn1`, the Potency result is “inactive”.

As to `COc1ccc(C(C)=O)cc1`, the Potency result was “inactive”. On to `O=c1c2ccccc2nnn1CCl`, for which the Potency entry is “inactive”. As for `CC1(C)[C@H]2CC[C@]1(C)[C@H](O)C2`, the Potency result was “inactive”. On to `Oc1ccc(Sc2ccc(O)cc2)cc1`, for which the Potency result was “inactive”. With `CN1CCC(=C2c3ccccc3C=Cc3ccccc32)CC1` the entry was “inactive”. With `CCOC(=O)C1=C(C)NC(C)=C(C(=O)OC)C1c1cccc([N+](=O)[O-])c1` (stereo not given) the entry was “inactive”; with `Cc1ccc(C(=O)C(C)CN2CCCCC2)cc1` (stereo not given), “inactive”.

With `CN(c1nccc(=O)[nH]1)C1CCN(c2nc3ccccc3n2Cc2ccc(F)cc2)CC1`, the Potency entry was “inactive”. To `O=c1[nH]cnc2ccccc12` belongs “inactive”; to `CC(C)CC=O`, “inactive”. To `Nc1cnn([C@@H]2O[C@H](CO)[C@@H](O)[C@H]2O)c(=O)n1` belongs “inactive”. To `CCCCCC/C=C/C=O` belongs “inactive”.

Regarding `C=CCCCCCC`, the Potency entry was “inactive”. With `CCCCC(CC)(CO)CO` the entry was “inactive”. As to `Cc1cc(CC(=O)O)c(C)n1-c1ccc(Cl)cc1`, the Potency entry was “inactive”. For `CCCc1ccccc1`, the Potency entry was “inactive”. Regarding `Cc1cccc(OCCOc2cccc(C)c2)c1`, the Potency entry is “inactive”. With `CCOc1cc(OCC)c(C(=O)CCC(=O)O)cc1OCC` the entry was “inactive”; with `CCN(CC)CCOc1ccc2c(c1)C(=O)c1cc(OCCN(CC)CC)ccc1-2`, “inactive”. As for `CCCCCCCCCO`, the Potency result was “inactive”. Consider `CC(=O)SCc1ccco1`, for which the Potency result is “inactive”. `Cc1occc1S`: the Potency result is “inactive”.

Take `Oc1ccc(O)c2c(O)cccc12`: the Potency result was “inactive”.

For `N#Cc1c(F)cccc1F`, the Potency result is “inactive”. Consider `CCCCCCc1ccc(N)cc1`, for which the Potency entry is “inactive”.

Consider `CC(C)CCCC(C)CCO` (stereo not given), for which the Potency entry was “inactive”. For `CC(O)C1CCCCC1` (stereo not given), the Potency result was “inactive”. With `Cc1ccccc1N=Nc1ccc(N=Nc2c(O)ccc3ccccc23)c(C)c1` the entry was “inactive”; with `NC(N)=NN=C(/C=C/c1ccc([N+](=O)[O-])o1)/C=C/c1ccc([N+](=O)[O-])o1`, 9.52 µM (active). As to `CC1(C)CCC(C)(C)c2cc(NC(=O)c3ccc(C(=O)O)cc3)ccc21`, the Potency entry is “inactive”. With `CCC(C)N(C)C(=O)c1cc2ccccc2c(-c2ccccc2Cl)n1` (stereo not given) the entry was “inactive”. As to `Cc1ccc(O)c([C@H](CCN(C(C)C)C(C)C)c2ccccc2)c1`, the Potency result was “inactive”.

Turning to `CN(C)C/C=C(/c1ccc(Br)cc1)c1cccnc1`, the Potency result was “inactive”. For the compound `CC(=O)O[C@H]1C[C@@H]2CC[C@@H]3[C@H](CC[C@@]4(C)[C@H]3C[C@H]([N+]3(C)CCCCC3)[C@@H]4OC(C)=O)[C@@]2(C)C[C@@H]1N1CCCCC1`, the Potency result is “inactive”. For `CCCCCC(CO)CCC` (stereo not given), the Potency result is “inactive”. As for `NC(N)=N/N=C/c1c(Cl)cccc1Cl`, the Potency entry is “inactive”. With `CC(C)c1cccc(C(C)C)c1NC(=O)NS(=O)(=O)c1cc(C(C)(C)O)co1` the entry was “inactive”; with `O=C(NN1CCCC1)NS(=O)(=O)c1ccc(Cl)cc1`, “inactive”; with `CN(C)CC/C=C1\c2ccccc2COc2ccccc21`, “inactive”.
